Experiment in all cases: qHTS profiling for inhibitors of Plasmodium falciparum proliferation (AID 504749); also: nearly all actives have a fitted effect of over 60% in size
Conditions in all cases: P. falciparum in erythrocytes, SYBR Green DNA, 72 h; series mostly up to 28.7 µM
(In general: In qHTS, concentration-response curves come from the screen itself.)

One experiment concerns CP315. In outline:
(§1)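 In a 72 h erythrocytic culture (37 C, humidified, 5% CO2) at 2.5% hematocrit and 0.3% starting parasitemia, compounds were tested; SYBR Green I in detergent lysis buffer stained parasite DNA overnight.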

The test system of the next experiment is CP325. In outline: as §1
The test system of another experiment is CP329. A digest of the protocol:
as §1

In a further experiment the test system is CP335. In outline:
as §1

Another experiment concerns DFO2036. In outline: as §1
A further experiment relates to DIV14. A digest of the protocol: as §1
For the next experiment, the system named is DIV17. In outline:
as §1

The test system of a further experiment is DIV30. In outline:
as §1

In a further experiment the test system is Dd2. In outline:
as §1

In a further experiment the test system is ECU. A digest of the protocol: as §1
In a further experiment the test system is FAB9. A digest of the protocol: as §1
The subject of a further experiment is GB4. In outline: as §1
In the next experiment the test system is HB3. A digest of the protocol:
as §1

The test system of a further experiment is ICS. A digest of the protocol: as §1
The test system of the next experiment is N140. A digest of the protocol: as §1
In the next experiment the test system is P93_24. In outline:
as §1

In another experiment the test system is P94_40. A digest of the protocol:
as §1

The next experiment concerns PAD. A digest of the protocol: as §1
Another experiment deals with PC15. A digest of the protocol: as §1
A further experiment relates to JCK. In outline: as §1

SMILES strings stand for the structures. Inconclusive results are not listed. Calls of active or inactive are those of the source. Calls follow the shape of the dose curve; as a rule, active = well fitted inhibition curve with a large enough effect; inconclusive = small, poorly fitted or top-dose-only effect; inactive = flat fitted curve, though single readings scatter.
Potency is read from the fitted curve at half-maximal effect.

As for `COc1cc(C(=O)NCCCCCC(=O)O)cc(OC)c1OC`, the call in the experiment with CP315, in the experiment with CP325, in the experiment with CP329 and with DIV30 was inactive. In addition, the Potency entry in the experiment with CP335, with DFO2036, with DIV14, with DIV17, with Dd2 and in the experiment with ECU was “inactive” throughout. The Potency entry in the experiment with FAB9, in the experiment with GB4, in the experiment on HB3, in the experiment on ICS, in the experiment on N140 and in the experiment with P93_24 was “inactive” throughout. Further, the Potency entry in the experiment on P94_40, with PAD and in the experiment with PC15 was “inactive” throughout.

With `CC(=O)SC[C@@H](Cc1ccccc1)C(=O)NCC(=O)OCc1ccccc1`, the result with CP315, in the experiment with CP325, in the experiment with CP329 and in the experiment on DIV30 was inactive. In addition, the Potency entry in the experiment with CP335, in the experiment with DFO2036, in the experiment with DIV14, in the experiment on DIV17, in the experiment with Dd2 and in the experiment with ECU was “inactive” each time. In addition, the Potency entry in the experiment on FAB9, with GB4, in the experiment with HB3, in the experiment on JCK, with N140 and with P93_24 was “inactive” each time. The Potency entry in the experiment with P94_40, in the experiment with PAD and in the experiment with PC15 was “inactive” throughout.

On to `CCCCCCCCCCCCCCCCCCO`, for which the outcome in the experiment with CP315, in the experiment on CP325, in the experiment with CP329 and in the experiment on DIV30 was inactive. In addition, the Potency result with CP335, in the experiment on DFO2036, in the experiment with Dd2, with ECU, in the experiment with FAB9 and with GB4 was “inactive” in each case. In addition, the Potency result in the experiment with HB3, in the experiment with ICS, with JCK, in the experiment with N140, in the experiment with P93_24 and with P94_40 was “inactive” in each case. In addition, the Potency result with PAD and with PC15 was “inactive” each time.

On to `CC(=O)Nc1ccc(OCCOCCOc2ccc(NC(C)=O)cc2)cc1`, for which the call with CP315, in the experiment on CP325, in the experiment on CP329 and in the experiment with DIV30 was inactive. The Potency result in the experiment on CP335, in the experiment with DFO2036, in the experiment on DIV14, in the experiment on Dd2, with ECU and in the experiment on FAB9 was “inactive” throughout. The Potency result with GB4, in the experiment with HB3, in the experiment on ICS, in the experiment with JCK, in the experiment on N140 and in the experiment on P93_24 was “inactive” throughout. Besides, the Potency entry in the experiment with P94_40, in the experiment on PAD and with PC15 was “inactive” throughout.

For the compound `CC(C)CCOC(=O)c1ccc(N(C)C)cc1`, the call with CP315, in the experiment on CP325, in the experiment on CP329 and in the experiment on DIV30 was inactive. Moreover, the Potency entry in the experiment with CP335, in the experiment with DFO2036, in the experiment on DIV14, with DIV17, with Dd2 and in the experiment with ECU was “inactive” in each case. The Potency entry in the experiment with FAB9, with GB4, in the experiment with HB3, with ICS, in the experiment with JCK and in the experiment with P93_24 was “inactive” throughout. Also, the Potency result with P94_40, in the experiment on PAD and in the experiment with PC15 was “inactive” throughout.

On to `Cn1c([N+](=O)[O-])cnc1COC(N)=O`, for which the call with CP315, with CP325, in the experiment on CP329 and in the experiment on DIV30 was inactive. Moreover, the Potency entry in the experiment on CP335, in the experiment on DFO2036, in the experiment with DIV14, in the experiment on Dd2, in the experiment with ECU and in the experiment on FAB9 was “inactive” in each case. Further, the Potency result with GB4, in the experiment on HB3, with ICS, in the experiment on JCK, in the experiment on N140 and in the experiment with P93_24 was “inactive” each time. Besides, the Potency entry with P94_40, with PAD and in the experiment on PC15 was “inactive” each time.

`COc1ccc(Cc2cnc(N)nc2N)cc1OC`: the outcome with CP315, in the experiment with CP325, in the experiment with CP329 and with DIV30 was inactive. For the same compound, the Potency entry in the experiment on CP335, with DFO2036, in the experiment with DIV14, with DIV17, with Dd2 and in the experiment with ICS was “inactive” in each case. For the same compound, the Potency result in the experiment with JCK, with N140, with P93_24, in the experiment with P94_40, with PAD and in the experiment with PC15 was “inactive” each time. For the same compound, the Potency was 3.98 µM (active) with ECU, 7.94 µM (active) in the experiment with FAB9 and 2.39 µM (active) in the experiment on GB4.

Take `CCN(CC)CCOC(=O)C(c1ccccc1)c1ccccc1`: the call with CP315, in the experiment with CP325, with CP329 and with DIV30 was inactive. The Potency result with CP335, in the experiment with DFO2036, with DIV14, in the experiment with DIV17, in the experiment on ECU and in the experiment with FAB9 was “inactive” in each case. Moreover, the Potency result in the experiment on HB3, in the experiment with JCK, with N140, in the experiment with P93_24, in the experiment with P94_40 and with PAD was “inactive” throughout. In addition, the Potency result in the experiment with PC15 was “inactive”.

In the case of `CC(=O)N[C@@H](Cc1ccc(O)cc1)C(=O)O`, the call with CP315, in the experiment on CP325 and in the experiment on CP329 was inactive. For the same compound, the Potency entry in the experiment with CP335, with DFO2036, with DIV14, with DIV17, with Dd2 and in the experiment with ECU was “inactive” throughout. Moreover, the Potency result in the experiment on FAB9, in the experiment on GB4, in the experiment on HB3, in the experiment with ICS, in the experiment with JCK and in the experiment on N140 was “inactive” in each case. Besides, the Potency result in the experiment on P93_24, in the experiment on P94_40, in the experiment with PAD and in the experiment with PC15 was “inactive” throughout.

The values above are taken from PubChem BioAssay (NCATS).
